# AmpC no deterg: qHTS Inhibitors of AmpC Beta-Lactamase (assay without detergent) | AID 485341, 2010 | Potency, µM (titrated, usually from 57.1 µM), inactives show at the top dose activity change, negative = inhibition, usual class: inhibitors | AmpC nitrocefin hydrolysis, absorbance 480 nm, 0.0001% Triton | 0.52% of 330,000 active | P00811;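 note: plate controls were no compound for no effect and no enzyme for full effect; nearly all actives have a fitted effect of over 20% in size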
# Target sequence (P00811 whole entry, looked up): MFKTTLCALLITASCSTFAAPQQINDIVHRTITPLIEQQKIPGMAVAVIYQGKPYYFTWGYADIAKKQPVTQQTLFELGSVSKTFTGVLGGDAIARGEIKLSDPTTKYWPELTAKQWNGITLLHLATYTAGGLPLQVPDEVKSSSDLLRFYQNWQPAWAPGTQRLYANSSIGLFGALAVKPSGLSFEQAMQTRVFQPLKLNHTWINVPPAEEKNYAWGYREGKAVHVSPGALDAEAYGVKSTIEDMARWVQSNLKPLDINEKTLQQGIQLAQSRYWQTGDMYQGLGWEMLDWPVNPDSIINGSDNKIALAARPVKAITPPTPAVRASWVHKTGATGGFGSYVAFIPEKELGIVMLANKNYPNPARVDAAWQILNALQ
#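 AmpC (5.3 nM in the dispensed reagent) in 20 mM phosphate pH 7.0 with 0.01% (detergent screen) or 0.0001% Triton X-100 was preincubated with compounds for 15 min at room temperature. Nitrocefin was then added from an 800 uM solution, and hydrolysis was followed at 480 nm.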
# AmpC inh detg: qHTS Inhibitors of AmpC Beta-Lactamase (assay with detergent) | P00811 | AmpC hydrolysis of nitrocefin, absorbance 480 nm, 0.01% Triton | Potency, µM (highest dose often 114 µM), without a hit: top-dose activity change, negative = inhibition, hits mostly inhibitors | 0.041% of 370,000 active | AID 485294, 2010;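 note: 0% = no-compound wells and -100% = no-enzyme wells; nearly all actives have a fitted effect of over 25% in size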
#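 AmpC (5.3 nM in the dispensed reagent) in 20 mM phosphate pH 7.0 with 0.01% (detergent screen) or 0.0001% Triton X-100 was preincubated with compounds for 15 min at room temperature. Nitrocefin was then added from an 800 uM solution, and hydrolysis was followed at 480 nm.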
# AMA1 RON2 block: qHTS for Inhibitors of AMA1-RON; Towards Development of Antimalarial Drug Lead: Primary Screen. Plasmodium falciparum AMA1 (3D7) - RON2 peptide interaction. 0.2% of 360,000 active. AlphaScreen AMA1-biotinylated RON2 peptide binding. Potency, µM (titrated, usually from 58.2 µM), inactives show at the highest dose activity change, negative = inhibition, actives largely listed as inhibitors;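 note: 0% = vehicle wells and -100% = peptide control; nearly all actives have a fitted effect of over 45% in size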
#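 AMA1 (3D7) with his tag at 25 nM final met compounds first, then biotinylated RON2 peptide at 25 nM; detection used donor plus acceptor beads, 10 µg/mL apiece, read by AlphaScreen after 30 min at room temperature.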
# Sm TGR inh: qHTS Assay for the Inhibitors of Schistosoma Mansoni Peroxiredoxins; purified TGR, DTNB reduction, TNB absorbance 405 nm; Potency, µM (doses to about 114 µM), without a hit: at the highest dose activity change, negative = inhibition, hits mostly inhibitors; 3% of 360,000 active; AID 485364, 2010; note: nearly all actives have a fitted effect of over 60% in size
#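 Kinetic colorimetric format: TGR-catalysed, NADPH-driven DTNB reduction monitored via TNB absorbance. Enzyme dispensed at 20 nM; compound exposure 15 min at room temperature before reaction start.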
# FMDV antiviral: High Throughput Screening for Foot and Mouth Disease Virus Antivirals. FMDV antiviral cell-based qHTS. Potency, µM (doses to about 57.9 µM), inactives show at the highest dose activity change, negative = inhibition, hits mostly inhibitors. 1.2% of 410,000 active. AID 1159524, 2015; calls by dose curve; tested in HEK293T cells; note: read-out not given here; nearly all actives have a fitted effect of over 45% in size
# * hit, by the source's call; ? = inconclusive; . = not tested or not shown; [ ] = remark or other dose. This is a sample that favours compounds with a hit; in the whole collection about 4.1% have one here. Unless noted, calls come from the whole dose curve; as a rule, active = well fitted curve in the direction sought with a large enough effect; inconclusive = small, poorly fitted or top-dose-only effect, or another doubt; inactive = no such curve, though single readings can be large; an effect the other way counts as inactive or inconclusive. Unless noted, % is set by controls: 0 for no effect and ±100 for the full control effect; potency is the fitted concentration of half-maximal effect.
SMILES,AmpC no deterg,AmpC inh detg,AMA1 RON2 block,Sm TGR inh,FMDV antiviral
O=C1CC(=O)N(Cc2ccco2)C(=S)N1,-58%,?,-10%,1.8µM*,-18%
CC(=O)c1cccc(NC(=S)NC(=O)c2cccc(C)c2)c1,-26%,-8%,24%,28µM*,-8%
CC1(C2CC2)NC(=O)N(CC(=O)N2CCN(c3cccc(C(F)(F)F)c3)CC2)C1=O (stereo not drawn),53%,.,-10%,.,35µM*
CCOc1ccc(CC(=O)C2C(=O)CCCC2=O)cc1OCC,-10%,-14%,2%,32µM*,-16%
O=S(=O)(c1ccccc1F)N1CCN(Cc2cc3c(cc2O)OCO3)CC1,-26%,-4%,-8%,0.71µM*,-8%
CC(C)c1ccc(NC(=O)c2ccc3c(c2)CCCN3S(C)(=O)=O)cc1,.,0%,.,-6%,10µM*
Cc1cccc2c1N(C)C(=O)C2=O,-7%,3%,3%,-5%,3%
Cc1cccc(C)c1NC(=O)CNC(=O)c1ccc(S(=O)(=O)NCc2ccco2)cc1,-20%,4%,6%,20µM*,-3%
O=C(/C=C/c1ccco1)N1CCN(S(=O)(=O)c2ccc(F)c(F)c2F)CC1,-7%,?,0%,5µM*,-14%
c1nc(NCCN2CCOCC2)c2sc3nc(N4CCOCC4)c4c(c3c2n1)CCC4,154%,?,13%,45µM*,2%
CCCCOc1ccc(C(O)(CCN2CCOCC2)c2ccccc2)cc1 (stereo not drawn),156%,1%,-7%,14µM*,-4%
Cc1ccc([C@@H]2C[C@H]3CN(Cc4cccc(Cl)c4)C(=O)[C@]34CCCN24)o1,62%,2%,1%,?,11%
O=C1NN(c2ccccc2)C(=O)/C1=C\c1cccc(OC(=O)c2cccs2)c1,-21%,?,-1%,35µM*,?
Cc1onc(C(=O)Nc2cccnc2Cl)c1[N+](=O)[O-],-11%,-9%,-2%,-21%,-6%
CCc1nn(CC(=O)NCc2ccccc2Cl)c(=O)c2cc3ccccc3n12,.,16%,.,7%,-11%
COc1cccc(CNC(=O)CN2C(=O)CSc3ccc(S(=O)(=O)N(C)C)cc32)c1,.,2%,.,8%,-17%
COCCNC(=O)CCC1CCN(Cc2cccc(-c3ccc(C)o3)c2)CC1,152%,-9%,-1%,40µM*,1%
CCN(Cc1ccncc1)Cc1c(O)ccc2ccccc12,-39%,-11%,-7%,0.71µM*,-1%
O=C(CSc1cccc2cccnc12)NCc1ccco1,-8%,-12%,-2%,45µM*,7%
Cn1c(Nc2ccc(Cl)cc2)cc(=O)n(C)c1=O,-3%,8%,-5%,20µM*,-14%
CSCCC(NS(=O)(=O)c1ccc(Cl)cc1)C(=O)OCC(=O)c1c(C)[nH]c2ccccc12 (stereo not drawn),?,-13%,-13%,-11%,35µM*
CC(=O)Nc1ccc(S(=O)(=O)N2CCN=C2SCc2ccc([N+](=O)[O-])cc2)cc1,3%,-5%,-6%,-10%,22µM*
CCCCNC(=O)CCCn1c(=O)c2ccccc2n(Cc2ccccc2C)c1=O,.,19%,.,-3%,0%
O=[N+]([O-])c1ccccc1S(=O)(=O)N1CCN(Cc2cc3c(cc2O)OCO3)CC1,-28%,-14%,?,0.56µM*,-17%
COc1ccccc1C1CN(Cc2c(C)nc3sccn23)Cc2ccccc2O1 (stereo not drawn),.,.,.,.,7%
SMILES,AmpC no deterg,AmpC inh detg,AMA1 RON2 block,Sm TGR inh,FMDV antiviral
Cc1[nH]nc(C(F)(F)F)c1N=NN1CCOCC1,.,.,10%,.,20µM*
C/C(=N\NC(=O)c1cc2ccccc2cc1O)c1cc2ccccc2o1,16µM*,4%,143%,0%,-25%
Cc1cc(SCNC(=O)c2ccccc2)nc(C(C)C)n1,-20%,0%,66%,11µM*,-4%
CC(=O)Nc1sc(N)nc1-c1ccccc1,-10%,?,15%,0%,-5%
CCCCNc1c(-c2ccc(OC)c(SC3CCCCC3)c2)nc2cnccn12,122%,?,3%,-20%,0%
O=C(CCc1c[nH]c2ccccc12)N1CCC(n2c(C3CCCO3)nc3cc(C(F)(F)F)ccc32)CC1 (stereo not drawn),.,.,.,.,-6%
COc1ccc(C(=O)C2CCCN(C(=O)CCc3scnc3C)C2)c(C)c1 (stereo not drawn),-11%,0%,-22%,32µM*,-19%
Cc1ccc2c(c1)-c1c(cnc3cc(-c4ccc(Cl)cc4)nn13)CO2,.,0%,.,?,15%
O=C(Nc1ccc(N2CCN(C(=O)c3ccco3)CC2)c(Cl)c1)c1cc2ccccc2o1,-8%,-1%,-10%,-3%,8.9µM*
O=C(NCCc1nnc2n1CCN(Cc1c(F)cccc1F)CC2)c1ccc(F)cc1,.,.,.,.,-2%
CCc1noc(C)c1C(=O)N1CCOc2ccc(CN3CCN(c4ccccn4)CC3)cc2C1,.,.,.,.,-10%
CCCC(=O)Nc1c(C(=O)OCC)[nH]c2ccccc12,20µM*,5%,0%,6%,?
Cc1ccc(CN2CCC(C3(c4ccccn4)NC(=O)N(CC4CCCO4)C3=O)CC2)cc1C (stereo not drawn),.,.,.,.,-5%
Nc1nnc(-c2ccco2)s1,-11%,-3%,3%,27%,.
Cc1ccc(NNC(=O)C(O)(c2cccc(C(F)(F)F)c2)c2cccc(C(F)(F)F)c2)cc1,-47%,-11%,3%[11.6 µM],0%,?
COc1cc(C(C2=C(O)CC(C)(C)CC2=O)C2C(=O)CC(C)(C)CC2=O)cc(OC)c1OC (stereo not drawn),-16%,-7%,14%,16µM*,-10%
COc1cccc(/C=N/N2CCN(c3ccccc3OC)CC2)c1,-5%,3%,?,-1%,22%
O=C(O)COc1ccccc1-c1nc(-c2ccccc2)c(-c2ccccc2)[nH]1,3.2µM*,-3%,-8%,-8%,-20%
COc1cccc2c1C(=O)C=C(C)C2=O,-6%,-20%,5%,?,?
CC1=C(C)C(=O)N(c2ccccn2)C1=O,-10%,?,3%,6%,-13%
O=C(NCCC1CCCCN1S(=O)(=O)c1cccs1)C(=O)Nc1ccc(F)cc1 (stereo not drawn),-3%,?,-9%,-3%,1%
CCCCCn1c(-c2cccc(C)c2)nc2ccccc21,.,21%,.,-5%,?
Cc1cccc(Nc2nc3c(s2)CCCC3)c1,-23%,2%,-11%,-10%,-24%
O=C(NC1CCCCC1)c1cnn2c(C(F)(F)F)cc(-c3ccco3)nc12,-7%,0%,24%,0%,-3%
COc1ccc(S(=O)(=O)N2CCCC2CNC(=O)C(=O)NCc2ccc(C)cc2)cc1 (stereo not drawn),-6%,-8%,18%,-3%,-16%

# Source: PubChem BioAssay (National Center for Advancing Translational Sciences (NCATS))
